Residue numbers refer to the chain shown, from its start.
Assays:
Assay in all cases: yeast three-hybrid, YBZ-1, SC-Leu-His + 0.5 mM 3-AT, 4 days
Conditions in all cases: tags: N-Gal4 AD-HA kept; label: inside an RPR1-promoter hybrid RNA with tandem MS2 sites; ssRNA
PUM1 PUF domain R7-LTL = PUM1 PUF domain R7-LTL (Homo sapiens, UniProt Q14671 828-1176, S1079L;N1080T;E1083L)
In short: (§1)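 Pumilio-1 PUF domain libraries, randomized at the three base-contacting residues of each repeat, were co-expressed with matching RNA elements from a centromeric plasmid in strain YBZ-1, which carries a LexA–MS2 coat fusion and a HIS3 reporter. Transformants grew for four days on SC-Leu (input) or on SC-Leu-His + 0.5 mM 3-AT (selection), and the repeat regions were PCR-amplified and Illumina-sequenced. The interaction score is the log change in variant frequency from input to selection. That logarithm is base 2, with a pseudocount of 1 where a variant was absent.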

PUM1 PUF domain R3-TRR = PUM1 PUF domain R3-TRR (Homo sapiens, UniProt Q14671 828-1176, C935T;Q939R)
In short: as §1

PUM1 PUF domain R6-KWQ = target: T1, PUM1 PUF domain R6-KWQ (Homo sapiens, UniProt Q14671 828-1176, N1043K;Y1044W)
T1 sequence: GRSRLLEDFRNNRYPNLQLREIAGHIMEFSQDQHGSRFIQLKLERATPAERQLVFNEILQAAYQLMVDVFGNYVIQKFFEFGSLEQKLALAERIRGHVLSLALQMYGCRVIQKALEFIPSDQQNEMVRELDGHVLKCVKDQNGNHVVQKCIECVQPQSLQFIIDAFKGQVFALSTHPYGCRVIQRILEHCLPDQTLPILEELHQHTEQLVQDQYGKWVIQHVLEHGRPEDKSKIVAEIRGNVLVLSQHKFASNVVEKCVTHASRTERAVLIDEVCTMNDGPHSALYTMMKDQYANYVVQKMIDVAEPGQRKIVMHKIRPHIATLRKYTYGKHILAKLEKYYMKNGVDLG
In short: as §1

PUM1 PUF domain R4-DYA = PUM1 PUF domain R4-DYA (Homo sapiens, UniProt Q14671 828-1176, N971D;H972Y;Q975A)
In short: as §1

PUM1 PUF domain R4-WSC = PUM1 PUF domain R4-WSC (Homo sapiens, UniProt Q14671 828-1176, N971W;H972S;Q975C)
In short: as §1

PUM1 PUF domain R4-EHL = PUM1 PUF domain R4-EHL (Homo sapiens, UniProt Q14671 828-1176, N971E;Q975L)
In short: as §1

PUM1 PUF domain R3-SHA = PUM1 PUF domain R3-SHA (Homo sapiens, UniProt Q14671 828-1176, C935S;R936H;Q939A)
In short: as §1

PUM1 PUF domain R6-LWC = target: T2, PUM1 PUF domain R6-LWC (Homo sapiens, UniProt Q14671 828-1176, N1043L;Y1044W;Q1047C)
T2 sequence: T1 sequence with K216L, Q220C
In short: as §1

PUM1 PUF domain R3-TFW = PUM1 PUF domain R3-TFW (Homo sapiens, UniProt Q14671 828-1176, C935T;R936F;Q939W)
In short: as §1

PUM1 PUF domain R6-GFC = target: T3, PUM1 PUF domain R6-GFC (Homo sapiens, UniProt Q14671 828-1176, N1043G;Y1044F;Q1047C)
T3 sequence: T1 sequence with K216G, W217F, Q220C
In short: as §1

“GGCUAGAACUAGUGGAUCCCCCGGCGCCCGGCGGCUCGAGCCCGGGUAAGUUUAAAUAGUCUGCAUGCCGCCGGGCGCCAUGCCUGCAGGUCGACUCUAGAAAACAUG” was tested, and the binding signal (PUM1 PUF domain R7-LTL) was 4.96 log2 enrichment (interaction score).

“GGCUAGAACUAGUGGAUCCCCCGGCGCCCGGCGGCUCGAGCCCGGGUAAGUGUAAUUAGUCUGCAUGCCGCCGGGCGCCAUGCCUGCAGGUCGACUCUAGAAAACAUG” was tested, and the binding signal (PUM1 PUF domain R3-TRR) was 3.68 log2 enrichment (interaction score).

In the case of “GGCUAGAACUAGUGGAUCCCCCGGCGCCCGGCGGCUCGAGCCCGGGUAAGUGAAAAUAGUCUGCAUGCCGCCGGGCGCCAUGCCUGCAGGUCGACUCUAGAAAACAUG”, the binding signal (PUM1 PUF domain R6-KWQ) is reported as 2.19 log2 enrichment (interaction score).

For “GGCUAGAACUAGUGGAUCCCCCGGCGCCCGGCGGCUCGAGCCCGGGUAAGUGUAUAUAGUCUGCAUGCCGCCGGGCGCCAUGCCUGCAGGUCGACUCUAGAAAACAUG”, the binding signal (PUM1 PUF domain R4-DYA) was 7.28 log2 enrichment (interaction score) and the binding signal (PUM1 PUF domain R4-WSC) was 4.12 log2 enrichment (interaction score).

In the case of “GGCUAGAACUAGUGGAUCCCCCGGCGCCCGGCGGCUCGAGCCCGGGUAAGUGUACAUAGUCUGCAUGCCGCCGGGCGCCAUGCCUGCAGGUCGACUCUAGAAAACAUG”, the binding signal (PUM1 PUF domain R4-WSC) is reported as 2.22 log2 enrichment (interaction score) and the binding signal (PUM1 PUF domain R4-EHL) is reported as 1.89 log2 enrichment (interaction score).

“GGCUAGAACUAGUGGAUCCCCCGGCGCCCGGCGGCUCGAGCCCGGGUAAGUGUAAAUAGUCUGCAUGCCGCCGGGCGCCAUGCCUGCAGGUCGACUCUAGAAAACAUG” was tested, and the binding signal (PUM1 PUF domain R3-TRR) was 1.03 log2 enrichment (interaction score), the binding signal (PUM1 PUF domain R3-SHA) was 4.29 log2 enrichment (interaction score) and the binding signal (PUM1 PUF domain R4-WSC) was 2.87 log2 enrichment (interaction score). For the same sequence, the binding signal (PUM1 PUF domain R4-EHL) was 3.16 log2 enrichment (interaction score), the binding signal (PUM1 PUF domain R6-KWQ) was 2.54 log2 enrichment (interaction score) and the binding signal (PUM1 PUF domain R6-LWC) was 5.46 log2 enrichment (interaction score). For the same sequence, the binding signal (PUM1 PUF domain R3-TFW) was 4.12 log2 enrichment (interaction score) and the binding signal (PUM1 PUF domain R6-GFC) was 2.74 log2 enrichment (interaction score).

For “GGCUAGAACUAGUGGAUCCCCCGGCGCCCGGCGGCUCGAGCCCGGGUAAGUGUAACUAGUCUGCAUGCCGCCGGGCGCCAUGCCUGCAGGUCGACUCUAGAAAACAUG”, the binding signal (PUM1 PUF domain R3-TRR) was 5.18 log2 enrichment (interaction score).

In the case of “GGCUAGAACUAGUGGAUCCCCCGGCGCCCGGCGGCUCGAGCCCGGGUAAGUGCAAAUAGUCUGCAUGCCGCCGGGCGCCAUGCCUGCAGGUCGACUCUAGAAAACAUG”, the binding signal (PUM1 PUF domain R6-KWQ) is reported as 5.25 log2 enrichment (interaction score).

“GGCUAGAACUAGUGGAUCCCCCGGCGCCCGGCGGCUCGAGCCCGGGUAAGUGUAAGUAGUCUGCAUGCCGCCGGGCGCCAUGCCUGCAGGUCGACUCUAGAAAACAUG” was tested, and the binding signal (PUM1 PUF domain R3-TRR) was 1.75 log2 enrichment (interaction score).
